In ChEMBL document CHEMBL3988442, “University of Dundee, Small-Polar-MMV Screening Library” (2021) one finds Percent Effect data, which are given here for 11 molecules.

Holding throughout (design): scale not given: direction of the effect not stated beside the values
Experiment [1] has as its target Protein translocase subunit SecA (Escherichia coli (strain K12)) (UniProt P10408). Description: Assay to Identify E. coli SecA ATPase Inhibitors. Format: functional. To be noted: 30 µM.
Experiment [2] addresses T1, Ubiquitin-activating enzyme e1, putative (Leishmania donovani (strain BPK282A1)) (UniProt E9BSI1).
T1 sequence (whole entry): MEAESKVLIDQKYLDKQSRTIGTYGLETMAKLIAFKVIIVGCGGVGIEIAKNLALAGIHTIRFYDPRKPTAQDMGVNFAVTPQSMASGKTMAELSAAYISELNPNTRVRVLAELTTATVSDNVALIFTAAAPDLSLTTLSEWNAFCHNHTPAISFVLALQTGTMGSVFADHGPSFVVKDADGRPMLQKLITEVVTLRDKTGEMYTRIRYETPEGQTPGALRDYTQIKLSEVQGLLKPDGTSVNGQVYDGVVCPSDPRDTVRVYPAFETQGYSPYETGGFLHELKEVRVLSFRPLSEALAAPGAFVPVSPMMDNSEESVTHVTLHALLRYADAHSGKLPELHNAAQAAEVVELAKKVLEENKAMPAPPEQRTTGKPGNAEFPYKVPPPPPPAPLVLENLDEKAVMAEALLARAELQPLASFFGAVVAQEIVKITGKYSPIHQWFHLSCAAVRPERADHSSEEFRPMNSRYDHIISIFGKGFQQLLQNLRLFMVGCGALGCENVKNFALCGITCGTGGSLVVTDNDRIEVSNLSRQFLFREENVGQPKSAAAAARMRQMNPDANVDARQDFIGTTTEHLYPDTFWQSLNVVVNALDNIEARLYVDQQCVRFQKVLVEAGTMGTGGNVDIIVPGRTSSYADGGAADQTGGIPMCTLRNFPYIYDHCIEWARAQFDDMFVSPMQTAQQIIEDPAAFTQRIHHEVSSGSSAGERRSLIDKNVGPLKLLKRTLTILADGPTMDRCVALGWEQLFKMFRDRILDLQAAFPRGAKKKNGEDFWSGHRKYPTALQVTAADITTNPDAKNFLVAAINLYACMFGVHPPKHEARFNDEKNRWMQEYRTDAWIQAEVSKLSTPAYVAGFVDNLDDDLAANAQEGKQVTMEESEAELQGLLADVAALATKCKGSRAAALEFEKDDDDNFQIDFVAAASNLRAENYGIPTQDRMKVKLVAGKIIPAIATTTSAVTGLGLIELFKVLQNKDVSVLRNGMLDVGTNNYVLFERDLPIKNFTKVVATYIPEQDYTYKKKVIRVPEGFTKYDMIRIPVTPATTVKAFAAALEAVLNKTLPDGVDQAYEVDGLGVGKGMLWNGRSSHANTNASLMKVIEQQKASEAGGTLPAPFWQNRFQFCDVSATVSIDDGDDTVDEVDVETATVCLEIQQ
Description: Leishmania donovani Ubiquitin Activating Enzyme (LdE1). To be noted: 30 µM. Format: functional.

Experiment [3] addresses Sialic acid-binding Ig-like lectin 9 (Homo sapiens) (UniProt Q9Y336). Description: Hs-Siglec9 ALPHAscreen SOP 20170721. To be noted: 10 µM.
The test system of a further experiment is Trypanosoma cruzi. Description: Trypanosoma cruzi phosphomannomutase and mannose-1-phosphate guanylyltransferase assay. Format: functional. To be noted: 10 µM.
In experiment [4] the target is T2, Arginase-2, mitochondrial (Homo sapiens) (UniProt P78540).
T2 sequence (whole entry): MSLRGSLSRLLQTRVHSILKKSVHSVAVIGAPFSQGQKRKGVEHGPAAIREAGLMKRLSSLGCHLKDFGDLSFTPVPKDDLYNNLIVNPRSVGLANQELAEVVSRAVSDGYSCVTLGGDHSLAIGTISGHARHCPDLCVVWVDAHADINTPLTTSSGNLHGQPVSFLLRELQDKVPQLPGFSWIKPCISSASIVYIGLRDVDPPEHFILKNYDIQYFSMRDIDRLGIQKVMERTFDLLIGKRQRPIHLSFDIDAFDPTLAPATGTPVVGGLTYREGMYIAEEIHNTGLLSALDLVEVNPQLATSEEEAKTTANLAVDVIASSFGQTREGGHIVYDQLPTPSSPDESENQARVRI
Description: in vitro enzyme assay to detect the production of urea directly proportional to the activity of Arginase II. Also: in the data most compounds retested in dose-response had high values. In kind it is functional. The settings on record: 33.3 µM.

Experiment [5] addresses T3, Proteasome subunit beta (Trypanosoma cruzi) (UniProt O96673).
T3 sequence (whole entry): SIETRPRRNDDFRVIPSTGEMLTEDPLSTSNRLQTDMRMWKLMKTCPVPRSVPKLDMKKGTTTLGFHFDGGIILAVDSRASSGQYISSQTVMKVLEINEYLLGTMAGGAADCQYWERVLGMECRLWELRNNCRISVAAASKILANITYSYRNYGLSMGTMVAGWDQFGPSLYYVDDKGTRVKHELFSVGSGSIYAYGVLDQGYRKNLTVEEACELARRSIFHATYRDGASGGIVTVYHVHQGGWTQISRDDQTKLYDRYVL
Description: Trypanosoma cruzi proteasome chymotrypsin-like activity (TcProtChymo) assay. Also: in the data most compounds retested in dose-response had high values. Format: functional. To be noted: 9.37 µM.

Another experiment is filed under the species Homo sapiens. Description: To identify inhibition of the IFN signalling (Jak-Stat) pathway via expression of an eGFP reporter gene under the control of an IFN-stimulated response element (ISRE) containing MxA promoter. In kind it is functional. The settings on record: 30 µM. A general note: Reporter assays use an easily measured gene product as a stand-in for the process of interest.

In experiment [6] the target is T4, Tyrosyl-tRNA synthetase, putative (Trypanosoma cruzi (strain CL Brener)) (UniProt Q4DSP6).
T4 sequence (whole entry): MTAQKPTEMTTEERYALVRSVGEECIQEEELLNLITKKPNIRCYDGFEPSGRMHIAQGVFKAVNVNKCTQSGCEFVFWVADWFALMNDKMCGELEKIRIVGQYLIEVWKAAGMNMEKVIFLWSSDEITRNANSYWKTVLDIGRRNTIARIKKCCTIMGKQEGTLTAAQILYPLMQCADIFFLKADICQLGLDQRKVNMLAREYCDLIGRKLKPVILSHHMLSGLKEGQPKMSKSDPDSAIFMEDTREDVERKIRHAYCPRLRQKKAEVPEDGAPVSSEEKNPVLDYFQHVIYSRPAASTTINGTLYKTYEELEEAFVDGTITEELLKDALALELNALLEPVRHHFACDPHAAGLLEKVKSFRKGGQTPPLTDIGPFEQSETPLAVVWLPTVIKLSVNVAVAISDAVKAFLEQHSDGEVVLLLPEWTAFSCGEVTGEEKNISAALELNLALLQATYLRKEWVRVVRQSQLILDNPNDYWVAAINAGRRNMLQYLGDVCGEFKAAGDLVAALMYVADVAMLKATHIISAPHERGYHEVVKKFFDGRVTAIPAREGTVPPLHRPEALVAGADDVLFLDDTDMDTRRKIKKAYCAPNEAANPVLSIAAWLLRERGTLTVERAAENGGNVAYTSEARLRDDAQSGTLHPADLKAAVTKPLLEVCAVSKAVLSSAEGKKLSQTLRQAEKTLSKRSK
Description: Trypanosoma cruzi tyrosyl tRNA synthetase (TcYRS) _High Tyrosine SOP. Also: in the data most compounds retested in dose-response had high values. Format: functional. The settings on record: 30 µM.

Experiment [7] addresses T4, Tyrosyl-tRNA synthetase, putative (Trypanosoma cruzi (strain CL Brener)). Description: Trypanosoma cruzi tyrosyl tRNA synthetase (TcYRS) SOP. In kind it is functional. The settings on record: 30 µM.
Experiment [8] has as its target Chromo domain-containing protein 1 (Saccharomyces cerevisiae (strain ATCC 204508 / S288c) (Baker's yeast)) (UniProt P32657). Description: ScCHD-1 Enzyme Inhibition Assay. Also: in the data most compounds retested in dose-response had high values. Format: functional. The settings on record: 30 µM.

Structures are written as SMILES. For some assays here: Results with a measured potency or affinity are listed apart.

Sequence of Chromo domain-containing protein 1 (Saccharomyces cerevisiae (strain ATCC 204508 / S288c) (Baker's yeast)) (P32657 whole entry, the tested form may be a part): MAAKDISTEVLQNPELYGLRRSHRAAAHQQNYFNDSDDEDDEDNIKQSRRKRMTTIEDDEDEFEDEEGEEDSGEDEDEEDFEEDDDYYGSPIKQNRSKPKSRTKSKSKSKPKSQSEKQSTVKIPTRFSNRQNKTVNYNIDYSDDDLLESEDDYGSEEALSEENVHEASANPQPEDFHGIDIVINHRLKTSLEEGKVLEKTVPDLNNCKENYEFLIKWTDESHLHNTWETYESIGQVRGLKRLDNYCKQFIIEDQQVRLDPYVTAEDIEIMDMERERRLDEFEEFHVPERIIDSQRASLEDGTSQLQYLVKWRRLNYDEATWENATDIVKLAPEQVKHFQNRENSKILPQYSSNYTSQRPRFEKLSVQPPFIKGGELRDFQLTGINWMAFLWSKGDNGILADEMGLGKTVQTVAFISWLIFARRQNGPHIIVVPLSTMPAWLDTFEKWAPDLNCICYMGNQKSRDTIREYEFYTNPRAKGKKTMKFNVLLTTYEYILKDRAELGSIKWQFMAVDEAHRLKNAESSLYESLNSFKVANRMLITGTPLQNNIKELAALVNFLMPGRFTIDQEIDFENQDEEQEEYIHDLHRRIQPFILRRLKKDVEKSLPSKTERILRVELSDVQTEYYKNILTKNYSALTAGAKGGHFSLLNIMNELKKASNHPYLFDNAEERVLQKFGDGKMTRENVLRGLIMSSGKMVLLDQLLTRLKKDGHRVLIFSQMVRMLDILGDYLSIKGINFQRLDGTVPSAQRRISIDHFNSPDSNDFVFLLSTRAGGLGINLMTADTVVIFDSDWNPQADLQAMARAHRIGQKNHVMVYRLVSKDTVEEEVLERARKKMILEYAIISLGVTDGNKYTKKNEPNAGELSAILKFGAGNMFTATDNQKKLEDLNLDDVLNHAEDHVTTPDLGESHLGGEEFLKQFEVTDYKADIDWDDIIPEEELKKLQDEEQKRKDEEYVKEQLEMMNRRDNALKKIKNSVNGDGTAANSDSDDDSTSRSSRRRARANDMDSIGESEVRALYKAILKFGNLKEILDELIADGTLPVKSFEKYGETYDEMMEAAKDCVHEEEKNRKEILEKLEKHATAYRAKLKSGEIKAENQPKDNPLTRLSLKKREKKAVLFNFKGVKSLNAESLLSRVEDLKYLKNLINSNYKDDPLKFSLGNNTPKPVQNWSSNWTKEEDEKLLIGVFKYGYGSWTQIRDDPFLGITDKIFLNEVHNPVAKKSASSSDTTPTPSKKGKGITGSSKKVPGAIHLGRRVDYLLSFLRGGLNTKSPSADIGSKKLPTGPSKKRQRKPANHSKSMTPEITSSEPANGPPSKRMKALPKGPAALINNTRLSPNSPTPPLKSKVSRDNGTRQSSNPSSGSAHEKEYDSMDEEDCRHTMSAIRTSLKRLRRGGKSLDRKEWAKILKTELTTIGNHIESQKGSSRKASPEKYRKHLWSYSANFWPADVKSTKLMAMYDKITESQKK
Sequence of Protein translocase subunit SecA (Escherichia coli (strain K12)) (P10408 whole entry): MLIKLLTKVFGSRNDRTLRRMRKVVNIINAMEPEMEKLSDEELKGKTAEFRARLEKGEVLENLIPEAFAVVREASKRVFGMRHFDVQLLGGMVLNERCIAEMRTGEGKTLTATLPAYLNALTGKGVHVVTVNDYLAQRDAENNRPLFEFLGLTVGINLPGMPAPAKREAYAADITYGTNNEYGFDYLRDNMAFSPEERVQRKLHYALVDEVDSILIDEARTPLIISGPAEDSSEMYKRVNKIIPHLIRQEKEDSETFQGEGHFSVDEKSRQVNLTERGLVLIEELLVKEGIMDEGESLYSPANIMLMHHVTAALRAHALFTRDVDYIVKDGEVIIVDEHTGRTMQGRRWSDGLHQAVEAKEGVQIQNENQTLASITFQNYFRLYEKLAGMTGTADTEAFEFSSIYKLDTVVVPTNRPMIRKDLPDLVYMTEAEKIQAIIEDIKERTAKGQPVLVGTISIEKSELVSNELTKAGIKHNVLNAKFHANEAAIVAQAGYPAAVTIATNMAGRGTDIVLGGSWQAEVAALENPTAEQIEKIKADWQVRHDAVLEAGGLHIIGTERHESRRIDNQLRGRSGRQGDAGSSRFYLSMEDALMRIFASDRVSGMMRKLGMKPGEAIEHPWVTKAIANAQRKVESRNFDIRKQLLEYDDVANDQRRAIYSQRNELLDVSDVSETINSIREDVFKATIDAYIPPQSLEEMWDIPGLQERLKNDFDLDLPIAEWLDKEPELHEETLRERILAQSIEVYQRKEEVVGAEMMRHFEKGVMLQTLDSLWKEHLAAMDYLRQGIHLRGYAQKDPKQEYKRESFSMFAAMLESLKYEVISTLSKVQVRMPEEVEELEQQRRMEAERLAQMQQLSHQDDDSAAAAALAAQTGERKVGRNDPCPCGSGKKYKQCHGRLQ
Sequence of Sialic acid-binding Ig-like lectin 9 (Homo sapiens) (Q9Y336 whole entry): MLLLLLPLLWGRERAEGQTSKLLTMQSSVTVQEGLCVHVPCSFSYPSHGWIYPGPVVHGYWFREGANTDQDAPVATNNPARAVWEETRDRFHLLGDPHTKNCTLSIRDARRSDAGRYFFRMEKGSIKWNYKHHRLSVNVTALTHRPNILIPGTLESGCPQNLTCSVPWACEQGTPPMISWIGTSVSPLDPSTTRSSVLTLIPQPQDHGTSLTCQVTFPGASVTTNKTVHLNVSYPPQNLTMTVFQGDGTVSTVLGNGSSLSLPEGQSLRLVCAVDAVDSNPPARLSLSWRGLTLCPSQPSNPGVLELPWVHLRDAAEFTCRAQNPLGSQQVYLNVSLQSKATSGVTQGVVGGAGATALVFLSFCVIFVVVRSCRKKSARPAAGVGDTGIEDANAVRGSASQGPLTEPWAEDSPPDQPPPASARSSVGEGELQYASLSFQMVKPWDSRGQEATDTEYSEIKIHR

For `Cc1nc([C@@H]2C[C@@H]3CCN(C(=O)Cc4ccsc4)C[C@H]3O2)no1`, the Percent Effect in experiment [1] was -3.1%; in experiment [2] it was -1.3%; in [3], -5.06%; with Trypanosoma cruzi it was -3.21%; in experiment [4], -1.62%; in experiment [5], 10.5%. Further, the Percent Effect in the experiment listed under Homo sapiens was -23.3%; in experiment [6], -1.58%; in experiment [7], 0%; in experiment [8], -2.29%.
As for `COc1ccc(C(C)NC(=O)NCCCn2cncn2)cc1F` (stereo not given), the Percent Effect was -2.93% in experiment [1]; 16% in [2]; 2.65% in experiment [3]; -0.602% in the experiment with Trypanosoma cruzi; 1.77% in experiment [4]; 8.57% in experiment [5]. For the same molecule, the Percent Effect in the experiment filed under Homo sapiens is -15.1%; in [6], 6.84%; in experiment [7], 17.9%; in experiment [8], -9.21%.
Turning to `CN(C)C[C@H]1OC[C@@H]2CCN(S(=O)(=O)c3cccs3)C[C@@H]21`, the Percent Effect in experiment [1] is -10.2%; in [2], 1.3%; in [3] it was 12.5%; in the experiment with Trypanosoma cruzi, -2.43%; in experiment [4], -2.43%; in [5], 2.56%. Moreover, the Percent Effect was 0.627% in the experiment listed under Homo sapiens, -0.526% in [6], -2.56% in experiment [7] and 19.4% in [8].
For `CC(C)c1nccn1-c1cccc(C2CCCN2S(=O)(=O)N(C)C)n1` (stereo not given), the Percent Effect in experiment [1] is 1.33%; in experiment [2], -17.3%; in [3], -5.7%; with Trypanosoma cruzi, -2.76%; in [4], -1.77%; in [5], 14.8%. The Percent Effect in the experiment listed under Homo sapiens is 39.9%; in [6] it was 4.23%; in [7], 10%; in experiment [8], -18%.
In the case of `COCc1nc(C(=O)NS(=O)(=O)c2cc(F)ccc2F)cs1`, the Percent Effect in experiment [1] is -3.64%; in experiment [2], -2.56%; in experiment [3] it was -5.81%; in the experiment with Trypanosoma cruzi, -1.41%; in [4] it was -1.64%; in [5] it was -0.939%. The Percent Effect is 22.9% in the experiment filed under Homo sapiens, -0.478% in [6], -6.02% in [7] and 4.47% in [8].
As to `O=C(c1ccco1)N1C[C@H]2CCCN(CC3CCOCC3)[C@H]2C1`, the Percent Effect in experiment [1] was -3.2%; in experiment [2], 6.49%; in experiment [3] it was -2.43%; in the experiment with Trypanosoma cruzi, -4.77%; in [4] it was -1.62%; in experiment [5] it was 11.9%. The Percent Effect is 1.5% in the experiment filed under Homo sapiens, 4.74% in experiment [6], 15.4% in [7] and -2.11% in experiment [8].
For the molecule `Cc1ncc2c(n1)CCN(Cc1nc3ccccc3o1)C2`, the Percent Effect is -4.63% in [1]; 16% in experiment [2]; -1.93% in experiment [3]; 0.201% in the experiment on Trypanosoma cruzi; -6.21% in [4]; 16% in experiment [5]. The Percent Effect was -5.07% in the experiment listed under Homo sapiens, 7.89% in experiment [6], 25.6% in [7] and -11% in experiment [8].
Take `COCCN1CCCC1c1nccnc1Nc1nc(C)cs1` (stereo not given): the Percent Effect is -2.72% in experiment [1]; 12% in experiment [2]; 5.33% in [3]; -2.56% in the experiment with Trypanosoma cruzi; 3.98% in [4]; 7.55% in experiment [5]. In addition, the Percent Effect in the experiment listed under Homo sapiens was 21.3%; in experiment [6], 9.52%; in experiment [7] it was 15%; in [8], -24.9%.
In the case of `Cc1cc(CN(C)C(=O)c2ccc(Cl)c(S(C)(=O)=O)c2)no1`, the Percent Effect in experiment [1] was -9.03%; in experiment [2] it was 13.3%; in [3], 7.77%; in the experiment with Trypanosoma cruzi it was 3.81%; in experiment [4], -4.88%; in experiment [5], 9.41%. Further, the Percent Effect in the experiment listed under Homo sapiens was 6.05%; in [6] it was 1.58%; in [7], 10.3%; in experiment [8], -11.5%.
`O=C(Cn1cc(-c2ccccc2)ncc1=O)Nc1nnc[nH]1`: the Percent Effect is -1.82% in experiment [1]; 8.11% in [2]; 4.37% in [3]; 2.42% in the experiment with Trypanosoma cruzi; 8.74% in experiment [4]; 20.4% in experiment [5]. The Percent Effect is -1.74% in the experiment filed under Homo sapiens, 6.92% in experiment [6], 19.5% in experiment [7] and 83.7% in [8].
For the molecule `Cc1nc(C)n(CC2CCCN2Cc2ccn(-c3ccccc3)n2)n1` (stereo not given), the Percent Effect in [1] is 0.0578%; in experiment [2] it was -20.8%; in experiment [3], 13.8%; in the experiment with Trypanosoma cruzi, 0.933%; in experiment [4], -4.3%; in [5], 4.04%. Further, the Percent Effect was 3.86% in the experiment listed under Homo sapiens, 4.9% in [6], 16.5% in experiment [7] and -7.02% in experiment [8].
